A number with no mark means an inactive call. The source made the active and inactive calls.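 Rule for the calls: active = compounds whose GFP signal falls below 65% of the DMSO control level; inconclusive = fewer than 70 yeast cells counted in the well; inactive = the rest.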

This passage reports GFP response relative to DMSO results from PubChem BioAssay AID504336 (NMMLSC, 2011).

The assay can be described thus: TOR branch reporter RPL19A-GFP response – cell-based, S. cerevisiae, third cherry pick, flow cytometry, confirmation (AID 504336).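 Note: median GFP fluorescence of all gated yeast cells by flow cytometry; ratio of well median fluorescence to plate mean of DMSO wells with DMSO = 100%.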 The following applies: S. cerevisiae RPL19A-GFP strain, 3 h, at 10 µM, hits give low values.
Consider `CC(=O)NCCOc1cccc2cccnc12`, for which the GFP response relative to DMSO was 102%. For `O=C(O)c1ccc2cccc(O)c2n1`, the GFP response relative to DMSO was 102%. As to `O=C(Nc1nc(-c2ccccn2)cs1)c1ccccc1-n1cnnn1`, the GFP response relative to DMSO was 98.8%. Regarding `COc1ccccc1-c1cc(C(F)(F)F)nc(S(=O)(=O)CCCC(=O)O)n1`, the GFP response relative to DMSO was 102%. To `O=C(O)c1ccc2cccnc2c1O` belongs 100%. `Nc1ccc(O)c2c1C(=O)c1ccccc1C2=O`: the GFP response relative to DMSO is 98.5%. To `Cc1ccc(NN2C(=O)C=C(c3ccccc3)C2=O)cc1` belongs 61.2% (active). Consider `O=C(O)c1ccc(C=NNC(=O)c2cccc3ccccc23)cc1`, for which the GFP response relative to DMSO is 97.2%. As to `Oc1c(I)cc(Cl)c2cccnc12`, the GFP response relative to DMSO was 86%. To `CS(=O)(=O)Oc1ccc(Br)c2cccnc12` belongs 99.3%. To `O=C(N/N=C/c1ccccc1F)c1cccc2ccccc12` belongs 100%.

In the case of `Nc1nc(NCCOCCO)nc(Nc2cccc(F)c2)c1[N+](=O)[O-]`, the GFP response relative to DMSO was 102%. `Cc1ccc(C(=O)Nc2nc(-c3ccccn3)cs2)o1`: the GFP response relative to DMSO is 99.3%. With `CC1=NNC(=O)/C1=C\c1cn(-c2ccccc2)nc1-c1ccc(F)cc1` the figure was 89.7%; with `CSc1nc(S(C)(=O)=O)nc2[nH]c(=O)[nH]c12`, 100%; with `O=C(O)CCS(=O)(=O)c1nc(-c2cccs2)cc(C(F)(F)F)n1`, 97%. To `CCCC(=O)Nn1cnc2c(c1=O)C1(CCCC1)Cc1ccccc1-2` belongs 102%; to `CCN(CC)c1ncnc2ccc(Br)cc12`, 98%; to `Nc1c(C(=O)O)ccc2c1C(=O)c1ccccc1C2=O`, 101%. With `C[n+]1cccc2cccc([O-])c21` the figure was 98.3%; with `CCc1sc(C(=O)Nc2nc(-c3ccccn3)cs2)cc1C`, 101%.
